Among the data in PubChem BioAssay AID1347120 (National Center for Advancing Translational Sciences (NCATS), 2019) are Potency values, retold here.

In all, about 390,000 compounds went through this assay and about 930 (0.24%) were called active. Where a call stands in place of a potency, no number is given. Another 5% or so got no clear call; they are omitted. Calls come from the whole dose curve; as a rule, active = well fitted activation curve with a large enough effect; inconclusive = small, poorly fitted or top-dose-only effect; inactive = no such curve, though single readings can be large or run the other way. This excerpt belongs to a sample that is enriched for actives.
Potency is the fitted concentration of half-maximal effect.

The assay can be described thus: qHTS for Suppressors of FUS Proteinopathy: Primary screen using FUS-linked yeast assay. Note: nearly all actives have a fitted effect of over 55% in size. Particulars: S. cerevisiae FUS-expressing, OD600, 24 h; Potency: growth rescue; series mostly up to 76.6 µM. An excerpt: Several widespread neurodegenerative diseases, including Alzheimer disease, Huntington disease, Frontotemporal Lobar Degeneration (FTLD) and Amyotrophic Lateral Sclerosis (ALS), share a common pathological feature, namely accumulation of specific protein aggregates in diseased tissue. These diseases which is associated with protein misfolding (proteinopathies) have become increasingly problematic as the population ages and life expectancies are extended. Most proteinopathies are currently incurable, a situation confounded by the fact that the basis of neurodegeneration is generally poorly understood. There exists urgent and significant need to find therapeutics that can inhibit the toxicity associated with protein aggregation. A novel approach to understand the underlying mechanisms of neurodegenerative diseases has recently emerged in which the disease conditions are modeled in the yeast (Saccharomyces cerevisiae), a tractable eukaryotic organism with conserved protein quality control mechanisms. Yeast offers quick and reliable genetic manipulations and can be easily tailored to high-throughput screening (HTS).
For this project, a yeast model of the FUS proteinopathies (a spectrum of neurodegenerative diseases that include ALS and a subtype of FTLD) was generated and employed. The cytoplasmic accumulation of the DNA/RNA-binding protein FUS (also known as TLS) is causative to both familial and sporadic forms of ALS and FTLD. This yeast model recapitulates neuronal pathology by showing severe cytotoxicity associated with cytoplasmic accumulation of FUS aggregates and a specific interaction between FUS and TDP-43, another ALS-associated protein. […] Specifically, the cellular accumulation of misfolded FUS that disrupts RNA homeostasis in both yeast and higher eukaryotes. This model was validated to be suitable for quantitative HTS (qHTS) use for finding genetic or chemical factors that restore growth. […] Identified compounds that inhibits FUS-yeast toxicity is flagged, re-acquired, and validated for further investigation and optimization.
NIH Chemical Genomics Center [NCGC]
NIH Molecular Libraries Probe Production Centers Network [MLPCN]
Assay Submitter (PI): Frank Shewmaker PhD, Uniformed Services University of the Health Sciences
Compound CP55940 was used as the positive control. Column 1 was treated with CP55940 titration from 92uM (final concentration, 1:2 dilution), while Column 2 was treated with top dose 92uM. Columns 3 and 4 were treated with DMSO only as negative control to assess background and noise signal.
Four hundred fifty microliter of cultured yeast (in 20mL rich medium) provided by Dr. Shewmaker lab was incubated at 30C at 99% humidity for 3hr. The culture was then spun down at 4000rpm for 5min and the cell pellet was resuspended in 2mL of Sdmin Media + ALU(330) + 2.5% Raffinose. One hundred microliter of the suspension was added to 900uL of water and OD of the solution was obtained. Twenty mL of responding medium (provided by Shewmaker lab) + 2.5% raffinose was added to ensure cell density of 0.1; the solution was incubated overnight. Working cell solution (FUS-yeast in Sdmi + Sdmi + 1X ALU + 2% galactose media) was prepared (final OD at 0.005) and 3uL was dispensed in a 1536-well Aurora high based clear bottom assay plates. Controls and library compounds (at various final concentrations from 40uM to 0.32uM) were added using a 1536-well pin array using the Kalypsys pin-tool. The plates were then incubated for 24hrs in a cell-culture incubator (30C; 99% humidity). Absorbance at 600nm was then read using the PerkinElmer ViewLux plate reader.
A general note: Quantitative high-throughput screening tests each substance at several concentrations.
As to `COc1ccccc1-c1cc(C(F)(F)F)nc(S(=O)(=O)CCCC(=O)Nc2ccc(F)cc2F)n1`, the Potency result is “inactive”.
For `COCCCNc1ccn2nc(-c3ccc(CC(C)C)cc3)cc2n1`, the Potency was 25.1 µM (active).
As for `CSc1ncc(Cl)c(C(=O)Nc2ccc(S(=O)(=O)N3CCCC(C)C3)cc2)n1` (stereo not drawn), the Potency entry was “inactive”.
On to `CCN(c1ncnc2c1cnn2-c1ccc(C)cc1)C1CCCCC1`, for which the Potency result was “inactive”.
As for `CC(C)(C)OC(=O)C[C@@H]1C/C=C\C[C@@H](CC(=O)N(CCO)Cc2ccccc2)C(=O)N[C@H](Cc2ccccc2)COC1=O`, the Potency result is “inactive”.
`Cc1ccc(N2C(=O)C3N=NN(CC(=O)N4N=C(c5cccc6ccccc56)CC4c4ccccc4)C3C2=O)cc1` (stereo not drawn): the Potency is 14.1 µM (active).
As for `COC(=O)[C@]12C[C@H](CC(=O)N3CCOCC3)C(=O)N(Cc3ccc(Cl)cc3Cl)C1=C[C@H](COCc1ccccc1)O[C@@H]2C`, the Potency entry was “inactive”.
On to `Cc1ccc(NC(=O)CSc2nc3c([nH]c4ccccc43)c(=O)n2-c2ccccc2)c(C)c1`, for which the Potency entry was “inactive”.
The result for `CC1CCC(N2CC(=O)N(CCC3=CCCCC3)C(c3ccc(F)cc3)C2=O)CC1` (stereo not drawn) reads “inactive”; that for `COC(=O)CN1C(=O)CSc2ccc(S(=O)(=O)Nc3cc(C)ccc3C)cc21`, “inactive”.
Regarding `Cc1nnc(N2CCC(C(=O)Nc3ccc(F)cc3)CC2)c2nn(-c3ccc(Cl)cc3)c(C)c12`, the Potency entry is “inactive”.
On to `CCOC(=O)c1c(NC(=O)c2ccc(S(=O)(=O)N(CC)CC)cc2)sc2c1CCCCC2`, for which the Potency entry is “inactive”.
The result for `Cc1ccc(-c2csc(C(C#N)=C(O)CN3CCN(C(=O)c4ccco4)CC3)n2)cc1` reads 28.2 µM (active).
Regarding `CC(C)CCn1c(CN(C)Cc2ccccc2)nc2c1c(=O)n(C)c(=O)n2C`, the Potency entry is “inactive”.
For `CN(C)S(=O)(=O)c1cccc(NC(=O)COc2ccc3ccccc3c2)c1`, the Potency was 22.4 µM (active).
With `O=C(CSc1nccn1C1CCCC1)Nc1cc(C(F)(F)F)ccc1Cl`, the Potency entry was “inactive”.
The result for `COC(=O)[C@]12C[C@H](CC(=O)NCC34CC5CC(CC(C5)C3)C4)C(=O)N(Cc3ccc(Cl)cc3Cl)C1=C[C@H](COCc1ccccc1)O[C@@H]2C` reads “inactive”; that for `CCN(CC(=O)Nc1ccc(Cl)c(S(=O)(=O)N(C)C)c1)Cc1nc2ccccc2c(=O)[nH]1`, 31.6 µM (active).
Consider `CCC(=O)N1CCc2cc(Br)cc(S(=O)(=O)CCC(=O)N3CCN(c4ccc(F)cc4)CC3)c21`, for which the Potency result was “inactive”.
Regarding `Cc1cccc(CCNC(=O)c2ccc3c(c2)nc2n3CCC(C)C2)c1` (stereo not drawn), the Potency result was “inactive”.
With `CCCCOc1ccc(CN2C(=O)C(=O)c3cc(Br)cc(C)c32)cc1OC`, the Potency entry was “inactive”.
As for `CCOC(=O)C1CCCN(C(=O)c2ccc3c(c2)sc2nc(-c4ccc(CC)cc4)cn23)C1` (stereo not drawn), the Potency result is “inactive”.
Consider `CCC1CCCCN1Cc1c(O)ccc2c(=O)c(Oc3ccccc3Cl)c(C(F)(F)F)oc12` (stereo not drawn), for which the Potency result was “inactive”.
As to `CCOc1ccc(-c2cc3c(=O)n(CC(=O)NCc4ccc(OC)cc4)ccn3n2)cc1`, the Potency result is “inactive”.
Under `COC(=O)Cc1csc(/N=C/c2c(O)n(-c3cccc(C(F)(F)F)c3)c(=O)c3ccccc23)n1` stands “inactive”; under `COc1ccc(C2=NS(=O)(=O)N(C)C(C(=O)NC(C)c3ccccc3)=C2)cc1` (stereo not drawn), “inactive”; under `Cc1ccc(-c2cn3c(n2)sc2cc(C(=O)NCCCc4ccccc4)ccc23)cc1`, “inactive”.
In the case of `Cn1c(=O)c(=O)n(C)c2cc(NC(=O)c3ccccc3Br)ccc21`, the Potency entry is “inactive”.
Turning to `COc1cccc(CNC(=O)CSc2c3c(nc4cc(Cl)ccc24)CCCC3)c1`, the Potency result was “inactive”.
The result for `CCN(CC)c1nn2c(=O)c(C(=O)NCCc3ccccc3)cnc2s1` reads “inactive”; that for `CCOc1cccc2sc(N3CCN(C(=O)C4CC4)CC3)nc12`, “inactive”.
Under `Cc1cccc(NC(=O)c2ccc(F)c(S(=O)(=O)N(C)C3CCCCC3)c2)c1` stands “inactive”; under `Cc1ccc2nc(N3C(=O)C(O)=C(C(=O)c4ccco4)C3c3cccc(O)c3)sc2c1` (stereo not drawn), 15.8 µM (active).
Under `CCN(CC)C(=O)CSc1nc2cc3c(cc2c(=O)n1CCCC(=O)NCc1ccc2c(c1)OCO2)OCO3` stands “inactive”; under `CCCN1CCN(CCCNC(=O)c2cnn(-c3ccc(C)cc3)c2-n2cccc2)CC1`, “inactive”; under `CC1CCc2sc(C(=O)N/N=C/C3CCCCC3)cc2C1` (stereo not drawn), “inactive”.
In the case of `CCN(CC(=O)Nc1cccc(S(N)(=O)=O)c1)Cc1nc2ccccc2c(=O)[nH]1`, the Potency entry was “inactive”.
Under `COc1cccc(NC(=O)N2CCN(C(=O)c3nsc4ccccc34)CC2)c1` stands “inactive”.
For the compound `COc1ccc(S(=O)(=O)Nc2cccc3c2O[C@H](CN(C)S(=O)(=O)c2ccc(OC)cc2)[C@@H](C)CN([C@H](C)CO)C3=O)cc1`, the Potency result is “inactive”.
As to `CN(C(=O)c1ccc2c(c1)N(Cc1cccc(Cl)c1)C(=O)c1ccccc1S2=O)C1CCCCC1` (stereo not drawn), the Potency result was “inactive”.
As to `CCC(C(=O)Nc1cccc(-c2nc3cccnc3s2)c1C)c1ccccc1` (stereo not drawn), the Potency entry is “inactive”.
`Cc1cccc(NC(=O)N(Cc2cc3cc(C)cc(C)c3[nH]c2=O)CC2COCCO2)c1` (stereo not drawn): the Potency is 35.5 µM (active).
Under `Cc1ccc(NC(=O)c2cc(S(=O)(=O)NCCC3=CCCCC3)ccc2F)cc1C` stands “inactive”; under `Cc1ccc(Nc2cc(=O)n(C3CCCCC3)c(=O)[nH]2)cc1C`, “inactive”; under `Cc1ccc2nc(N3CCN(c4cccc(Cl)c4)CC3)c3nnnn3c2c1`, “inactive”.
For `CCOc1ccc(C(=O)Nc2ccc3nc4c(c(Nc5ccccc5OC)c3c2)CCCC4)cc1`, the Potency result was “inactive”.
For `COc1cc(NC(=O)C2=CC(c3ccc(C)cc3)=NS(=O)(=O)N2C)cc(OC)c1OC`, the Potency entry was “inactive”.
In the case of `Cc1c(C(=O)N2CCCC2)oc2c1-c1nn(CC(=O)NCc3ccc(OC(C)C)cc3)cc1CC2`, the Potency entry was “inactive”.
On to `Cc1ccc(CNC(=O)CCc2c(C)nc3c(c(C)nn3-c3ccccc3)c2C)cc1`, for which the Potency entry is “inactive”.
On to `O=C(CNC(=O)OCc1ccccc1)Oc1cc2oc(=O)cc(-c3ccccc3)c2cc1Cl`, for which the Potency is 12.6 µM (active).
Under `Cc1nc(SCCOc2ccc(Cl)cc2)[nH]c(=O)c1Cc1ccccc1` stands “inactive”.
Under `COc1cccc(-n2c(=O)c3c(C)c(C(=O)N(C)C)sc3n(Cc3cccc(C)c3)c2=O)c1` stands “inactive”.
The result for `Cc1nn(C(C)C(=O)Nc2ccc(C(C)C)cc2)c(=O)c2c1sc1ccccc12` (stereo not drawn) reads “inactive”; that for `Cn1c(=O)[nH]c(=O)c2c1nc(CN(Cc1ccccc1)Cc1ccccc1)n2CCN1CCOCC1`, “inactive”.
For the compound `CCN(CC)c1ccc(NC(=O)CN2C(=O)c3cccnc3Oc3ccc(Cl)cc32)c(C)c1`, the Potency result was “inactive”.
In the case of `C#CCOCCOCCOCCNc1nc(N2CCN(C(=O)CCCCCCCCCCNC(=O)[C@H]([C@@H](C)CC)n3cc(CCCCN=C(N)N)nn3)CC2)nc(N2CCN(C(=O)CCCCCCCCCCNC(=O)[C@H](CO)n3cc(CCCSC)nn3)CC2)n1`, the Potency was 3.16 µM (active).
Take `COc1ccc(OC)c(-n2nnc(-c3nc(-c4cc(OC)c(OC)c(OC)c4)no3)c2C)c1`: the Potency entry was “inactive”.
Turning to `O=C(Nc1cc(C(F)(F)F)ccc1Cl)c1cc2nc(-c3ccc4c(c3)OCO4)cc(C(F)(F)F)n2n1`, the Potency result is “inactive”.
